Holding throughout (test): qHTS profiling for inhibitors of Plasmodium falciparum proliferation (AID 504749); note: nearly all actives have a fitted effect of over 60% in size
What all share (details): P. falciparum in erythrocytes, SYBR Green DNA, 72 h; series mostly up to 28.7 µM
A general note: Quantitative high-throughput screening tests each substance at several concentrations.

One experiment has as its system CP194. The essentials: (§1)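 SYBR Green fluorescence (ex 485 nm, em 535 nm) reports parasite DNA after 72 h compound exposure of infected red cells at 0.3% parasitemia, 2.5% hematocrit; signal normalized to 0.29 uM artemisinin and vehicle wells.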
In the next experiment the test system is CP201. The essentials:
as §1

The test system of another experiment is CP215. In outline: as §1
The subject of another experiment is CP217. In outline:
as §1

The subject of a further experiment is CP237. In outline:
as §1

Another experiment deals with CP238. The essentials:
as §1

Another experiment concerns CP247. The essentials: as §1
Another experiment has as its system CP250. The essentials:
as §1

The subject of the next experiment is CP252. In outline: as §1
In another experiment the test system is CP256. In outline: as §1
For a further experiment, the system named is CP260. The essentials:
as §1

The subject of another experiment is CP262. In outline:
as §1

For the next experiment, the system named is CP265. The essentials: as §1
Another experiment relates to CP266. The essentials:
as §1

In the next experiment the test system is CP286. The essentials:
as §1

The subject of the next experiment is CP211. In outline:
as §1

The test system of the next experiment is CP268. The essentials:
as §1

A further experiment relates to CP269. The essentials:
as §1

The subject of the next experiment is CP291. In outline:
as §1

A further experiment concerns CP203. In outline:
as §1

Each structure is given as a SMILES string. Records with an inconclusive call do not appear. The source made the active and inactive calls. Calls come from the whole dose curve; as a rule, active = well fitted inhibition curve with a large enough effect; inconclusive = small, poorly fitted or top-dose-only effect; inactive = flat fitted curve, though single readings scatter.
Potency is the fitted concentration of half-maximal effect.

As for `CC(=O)[O][Al][O]C(C)=O`, the Potency result in the experiment on CP194, in the experiment with CP201, in the experiment on CP215, in the experiment with CP217, in the experiment with CP237 and in the experiment on CP238 was “inactive” throughout. Also, the Potency entry with CP247, in the experiment with CP250, with CP252, in the experiment with CP256, with CP260 and in the experiment on CP262 was “inactive” throughout. Besides, the Potency entry in the experiment on CP265, in the experiment with CP266 and in the experiment on CP286 was “inactive” each time.

In the case of `C=CC[C@@H]1/C=C(\C)C[C@H](C)C[C@H](OC)[C@H]2O[C@@](O)(C(=O)C(=O)N3CCCC[C@H]3C(=O)O[C@H](/C(C)=C/[C@@H]3CC[C@@H](O)[C@H](OC)C3)[C@H](C)[C@@H](O)CC1=O)[C@H](C)C[C@@H]2OC`, the Potency was 4.26 µM (active) with CP194; 5.36 µM (active) in the experiment on CP201; 4.78 µM (active) in the experiment on CP211; 3.79 µM (active) in the experiment with CP215; 3.16 µM (active) in the experiment on CP217; 0.708 µM (active) in the experiment with CP237. For the same compound, the Potency in the experiment on CP238 was 1.12 µM (active); with CP247, 1.41 µM (active); with CP250 it was 0.891 µM (active); with CP252 it was 1 µM (active); with CP256, 0.708 µM (active); with CP260, 0.794 µM (active). The Potency is 4.26 µM (active) with CP262; 0.631 µM (active) in the experiment with CP265; 8.49 µM (active) with CP266; 0.849 µM (active) in the experiment with CP268; 3.79 µM (active) with CP269; 1 µM (active) with CP286. The Potency with CP291 was 6.75 µM (active).

For `O=C(Nc1ccc(O)cc1)c1ccccc1O`, the Potency result in the experiment on CP194, with CP201, in the experiment on CP211, in the experiment on CP215, with CP237 and in the experiment with CP238 was “inactive” in each case. Moreover, the Potency result with CP250, in the experiment with CP252, in the experiment with CP260, in the experiment on CP262, in the experiment on CP266 and with CP268 was “inactive” throughout. Also, the Potency result in the experiment with CP269, in the experiment on CP286 and with CP291 was “inactive” throughout.

As to `CN(CCO)CC(O)Cn1cnc2c1c(=O)n(C)c(=O)n2C` (centres undefined) (tested in a mixture with another compound), the Potency entry in the experiment on CP194, with CP201, with CP211, with CP215, in the experiment on CP217 and in the experiment on CP237 was “inactive” in each case. Also, the Potency entry in the experiment with CP238, in the experiment with CP247, with CP250, in the experiment on CP252, with CP256 and with CP260 was “inactive” each time. Also, the Potency entry with CP262, in the experiment with CP265, in the experiment with CP266, in the experiment on CP268, in the experiment with CP269 and with CP286 was “inactive” in each case. Moreover, in the experiment on CP291, the Potency result was “inactive”.

For `CCCCC`, the Potency entry with CP194, in the experiment with CP201, with CP211, with CP215, with CP217 and with CP237 was “inactive” each time. Also, the Potency result in the experiment on CP238, in the experiment on CP247, with CP250, with CP252, in the experiment with CP256 and in the experiment on CP260 was “inactive” each time. Also, the Potency entry in the experiment with CP265, with CP266, with CP268, in the experiment with CP269, with CP286 and in the experiment with CP291 was “inactive” each time.

Turning to `COc1ccc(/C=N/NC(=O)c2ccncc2)c(C(=O)O)c1OC`, the Potency result in the experiment with CP194, in the experiment with CP203, in the experiment on CP211, in the experiment on CP215, in the experiment on CP217 and with CP237 was “inactive” throughout. Besides, the Potency result with CP238, in the experiment with CP247, in the experiment on CP250, with CP252, in the experiment with CP256 and with CP260 was “inactive” each time. The Potency entry in the experiment with CP262, in the experiment with CP265, in the experiment with CP266, in the experiment on CP268, in the experiment on CP269 and with CP286 was “inactive” each time. Besides, the Potency result in the experiment with CP291 is “inactive”.

Take `Cc1cccc(C)c1NC(=O)NC1=CCCN1C`: the Potency result in the experiment on CP194, in the experiment with CP201, in the experiment with CP211, in the experiment with CP215, with CP217 and in the experiment on CP237 was “inactive” each time. For the same compound, the Potency entry in the experiment on CP238, with CP247, with CP250, with CP252, with CP256 and in the experiment on CP260 was “inactive” throughout. For the same compound, the Potency entry in the experiment with CP262, in the experiment with CP265, in the experiment on CP268, in the experiment with CP269, in the experiment on CP286 and with CP291 was “inactive” throughout.

Consider `O.O.O.O.O.O.O.O=S(=O)([O-])[O-].[Co+2]`, for which the Potency with CP194 was 7.57 µM (active); with CP201 it was 7.57 µM (active); in the experiment on CP211, 9.53 µM (active); in the experiment on CP217, 11.2 µM (active); in the experiment on CP238, 7.94 µM (active); in the experiment on CP247, 11.2 µM (active). Further, the Potency in the experiment with CP250 is 11.2 µM (active); with CP252, 11.2 µM (active); in the experiment with CP256 it was 8.91 µM (active); in the experiment on CP260, 10 µM (active); with CP265 it was 11.2 µM (active); with CP269 it was 7.57 µM (active). In addition, the Potency with CP286 was 10 µM (active); in the experiment on CP291 it was 9.53 µM (active).

Regarding `O=C(NNCS(=O)(=O)O)c1ccncc1`, the Potency entry with CP194, with CP201, in the experiment on CP211, in the experiment with CP215, in the experiment on CP217 and in the experiment with CP237 was “inactive” throughout. Also, the Potency result in the experiment on CP238, in the experiment on CP247, in the experiment on CP250, in the experiment with CP252, in the experiment on CP256 and with CP260 was “inactive” each time. Besides, the Potency result in the experiment on CP262, with CP265, in the experiment on CP266, with CP268, in the experiment on CP269 and in the experiment with CP286 was “inactive” throughout. Further, in the experiment on CP291, the Potency entry is “inactive”.

In the case of `O=P(O)(O)CP(=O)(O)O`, the Potency result in the experiment on CP194, in the experiment with CP201, in the experiment with CP211, in the experiment on CP215, in the experiment on CP217 and in the experiment on CP237 was “inactive” throughout. Also, the Potency entry with CP238, in the experiment on CP247, in the experiment on CP250, in the experiment with CP252, with CP256 and in the experiment with CP260 was “inactive” each time. Moreover, the Potency entry with CP262, with CP266, in the experiment on CP269, in the experiment on CP286 and in the experiment with CP291 was “inactive” each time.

Regarding `COc1ccccc1N1CCN(CCCC(=O)c2ccc(F)cc2)CC1`, the Potency entry in the experiment on CP194, with CP201, in the experiment with CP211, with CP215, in the experiment with CP217 and in the experiment with CP237 was “inactive” throughout. Also, the Potency result with CP238, with CP247, with CP250, with CP252, with CP256 and in the experiment on CP260 was “inactive” throughout. In addition, the Potency entry in the experiment on CP262, in the experiment on CP265, in the experiment with CP266, with CP268, in the experiment on CP269 and in the experiment with CP286 was “inactive” each time. Moreover, the Potency entry in the experiment on CP291 is “inactive”.

Take `CC(=O)Nc1ccc(NC(=S)NC(=O)c2ccc(C(C)(C)C)cc2)cc1`: the Potency result in the experiment with CP194, with CP201, in the experiment on CP211, in the experiment with CP215, in the experiment on CP217 and in the experiment with CP238 was “inactive” each time. In addition, the Potency entry in the experiment on CP247, with CP250, in the experiment with CP252, with CP256, in the experiment on CP262 and in the experiment on CP266 was “inactive” throughout. The Potency entry with CP268, in the experiment with CP269 and in the experiment with CP291 was “inactive” in each case.

For `C#C[C@]1(O)CC[C@@H]2[C@H]3CCC4=CC(=O)CC[C@H]4[C@H]3C(=C)C[C@@]21CC`, the Potency in the experiment on CP194 was 0.536 µM (active); in the experiment on CP201, 0.478 µM (active); with CP211 it was 0.478 µM (active); with CP215, 0.478 µM (active); in the experiment on CP266, 0.301 µM (active); in the experiment on CP268, 0.426 µM (active). In addition, the results for the Potency in the experiment on CP269 and in the experiment with CP291 were 0.536 µM (active) and 0.426 µM (active), respectively. In addition, the Potency result in the experiment on CP238, in the experiment with CP250, with CP252, in the experiment with CP260, in the experiment with CP262 and with CP265 was “inactive” throughout. Further, the Potency entry with CP286 was “inactive”.

As for `O=C(O)CCCC/C=C(\c1ccccc1)c1cccnc1`, the Potency result in the experiment with CP194, in the experiment with CP201, in the experiment on CP211, with CP215, in the experiment on CP217 and with CP237 was “inactive” throughout. Also, the Potency entry in the experiment with CP238, in the experiment on CP247, with CP250, with CP252, in the experiment on CP256 and with CP260 was “inactive” in each case. Besides, the Potency result with CP262, in the experiment on CP265, in the experiment with CP268, with CP269, in the experiment with CP286 and in the experiment with CP291 was “inactive” each time.

In the case of `O=C1c2ccccc2C(=O)C1c1ccc(Cl)cc1`, the Potency entry in the experiment with CP194, with CP201, in the experiment with CP211, in the experiment on CP215, in the experiment on CP217 and with CP237 was “inactive” in each case. The Potency result with CP238, with CP247, with CP250, with CP252, in the experiment on CP256 and in the experiment on CP260 was “inactive” in each case. The Potency result in the experiment with CP262, with CP265, in the experiment on CP266, with CP268, with CP269 and in the experiment with CP286 was “inactive” each time. Also, the Potency entry with CP291 is “inactive”.

The values above are taken from PubChem BioAssay (NCATS).
